Reference: PubChem BioAssay (EPA / NIEHS)
Calls of active or inactive are those of the source. The calls were made as follows: active = hit-call score of the fitted dose curve at least 0.9, where 1 is the maximum; inactive = score below 0.9.

How the values were obtained:
[1] = molecular target: Transcription factor E2F1 (Homo sapiens) (UniProt Q01094); test: ATG_E2F_CIS: Attagene CIS-FACTORIAL HepG2 Assay for human E2F Transcription Factor 1 (AID 2282935); settings: HepG2 Attagene cis-reporter, E2F reporter RNA transcripts; actives raise or lower the signal
Sequence of Transcription factor E2F1 (Homo sapiens) (Q01094 whole entry, looked up): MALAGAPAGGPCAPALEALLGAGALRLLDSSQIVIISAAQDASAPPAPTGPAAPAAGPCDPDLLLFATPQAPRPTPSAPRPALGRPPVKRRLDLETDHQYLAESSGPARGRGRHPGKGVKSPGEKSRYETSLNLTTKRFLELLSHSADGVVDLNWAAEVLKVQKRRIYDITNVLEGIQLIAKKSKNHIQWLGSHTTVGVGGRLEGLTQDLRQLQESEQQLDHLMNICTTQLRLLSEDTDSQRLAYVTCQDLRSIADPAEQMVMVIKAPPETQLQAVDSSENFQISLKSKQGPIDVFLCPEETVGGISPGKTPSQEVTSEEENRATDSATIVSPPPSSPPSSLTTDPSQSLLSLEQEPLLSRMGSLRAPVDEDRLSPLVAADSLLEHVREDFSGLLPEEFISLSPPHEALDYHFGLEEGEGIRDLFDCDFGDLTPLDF
Summary of the method: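 HepG2 cells transiently transfected with multiplexed cis-element reporter units, dosed for 24 h. Reporter mRNA measured by RT-PCR, 6-FAM primer-extension labeling, HpaI digestion and capillary electrophoresis; bidirectional fit versus DMSO baseline.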

[2] = ATG_EGR_CIS: Attagene CIS-FACTORIAL HepG2 Assay for human Early Growth Response 1 (EGR1) (AID 2282938); settings: HepG2 Attagene CIS-FACTORIAL EGR reporter mRNA; actives raise or lower the signal
Summary of the method: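 HepG2 cells transiently transfected with cis-promoter-driven multiplexed reporter transcription units; reporter mRNA measured 24 h after compound dosing by RT-PCR, 6-FAM primer extension, HpaI digestion and capillary electrophoresis. Bidirectional fit versus DMSO baseline.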

[3] = ATG_M_19_CIS: Attagene CIS-FACTORIAL HepG2 Assay for M19 Transcription Factor (Internal Marker) (AID 2282939); settings: HepG2 Attagene CIS-FACTORIAL M19 internal marker reporter; actives raise or lower the signal
Summary of the method: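 Chemical-treated HepG2 (24 h) with MRTU constructs; reporter transcripts detected by fluorescent RT-PCR fragment analysis on capillary electrophoresis. Internal background marker, DMSO as baseline.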

[4] = ATG_ERE_CIS: Attagene CIS-FACTORIAL HepG2 Assay for Estrogen Response Element (ERE) (AID 2282940); settings: HepG2 ERE cis-reporter, Attagene RNA transcript; actives raise or lower the signal
Summary of the method: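 Human liver cells (HepG2) bearing transiently transfected, promoter-regulated reporter units were exposed 24 h. Reporter mRNA induction was detected by capillary electrophoresis of labelled RT-PCR products and fitted bidirectionally to DMSO.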

[5] = ATG_FoxO_CIS: Attagene CIS-FACTORIAL HepG2 Assay for human Forkhead box O (FoxO) (AID 2282943); settings: HepG2 Attagene cis-reporter, FoxO element, mRNA; actives raise or lower the signal
Summary of the method: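 HepG2 cells transiently transfected with cis-promoter-driven multiple reporter transcription units; 24 h after chemical dosing, reporter mRNA quantified by RT-PCR, fluorescent primer extension, HpaI digestion and capillary electrophoresis. Bidirectional fitting versus DMSO baseline.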

[6] = ATG_GATA_CIS: Attagene CIS-FACTORIAL HepG2 Assay for human GATA Binding Protein (AID 2282944); settings: HepG2 GATA cis-element reporter, Attagene multiplex mRNA; actives raise or lower the signal
Summary of the method: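 Transfected cis-reporter HepG2 cells were treated with chemicals for 24 hours. Total RNA was then converted to cDNA, amplified with reporter-specific primers and analysed by fluorescent capillary electrophoresis, using DMSO-treated wells as baseline.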

[7] = ATG_GLI_CIS: Attagene CIS-FACTORIAL HepG2 Assay for human Zinc Finger Protein GLI1 (AID 2282945); settings: HepG2, Attagene cis-factorial reporter mRNA, GLI element; actives raise or lower the signal
Summary of the method: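 HepG2 cells transiently transfected with cis-promoter multiplexed reporter units report endogenous transcription factor activity. After 24 h chemical exposure, reporter mRNA was quantified by RT-PCR, 6-FAM labelling, HpaI digestion and capillary electrophoresis, with bidirectional fitting against DMSO.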

[8] = ATG_GRE_CIS: Attagene CIS-FACTORIAL HepG2 Assay for human Glucocorticoid Response Elements (GRE) (AID 2282947); settings: HepG2 GRE cis-reporter, Attagene multiplex mRNA; actives raise or lower the signal
Summary of the method: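 HepG2 cells transiently transfected with multiple cis-promoter reporter units measure endogenous TF activity; 24 h compound exposure. Reporter mRNA quantified by RT-PCR, FAM labelling, HpaI digestion and capillary electrophoresis; bidirectional fit vs DMSO baseline.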

[9] = ATG_ISRE_CIS: Attagene CIS-FACTORIAL HepG2 Assay for human Interferon Regulatory Factor 1 (IRF1) binding to an Interferon-Stimulated Response Element (ISRE) (AID 2282948); settings: HepG2 ISRE cis-reporter (Attagene), mRNA transcription readout; actives raise or lower the signal
Summary of the method: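 Cell-based cis-reporter assay; HepG2; 24 h exposure; reporter mRNA by RT-PCR plus capillary electrophoresis fluorescence; activity in either direction scored relative to DMSO.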

[10] = ATG_M_32_CIS: Attagene CIS-FACTORIAL HepG2 Assay for M32 Transcription Factor (Internal Marker) (AID 2282949); settings: HepG2 Attagene cis-factorial M32 reporter, mRNA; actives raise or lower the signal;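 also: background control marker of the multiplexed CIS panel rather than a real target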
Summary of the method: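 Following 24 h chemical exposure of HepG2 cells transiently expressing cis-promoter reporter constructs, reporter transcript levels were determined by RT-PCR with fluorescent labelling and capillary electrophoresis, then fitted bidirectionally against DMSO.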

[11] = ATG_M_06_CIS: Attagene CIS-FACTORIAL HepG2 Assay for M06 Transcription Factor (Internal Marker) (AID 2282950); settings: HepG2 Attagene CIS-FACTORIAL M06 internal marker reporter; actives raise or lower the signal
Summary of the method: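 Cells (HepG2, transiently carrying cis-driven reporter units) receive chemical for 24 h before RNA isolation. Reporter cDNA is PCR-amplified, FAM-labelled by primer extension, HpaI-digested and sized on a capillary analyser.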

[12] = molecular target: Hypoxia-inducible factor 1-alpha (Homo sapiens) (UniProt Q16665); test: ATG_HIF1a_CIS: Attagene CIS-FACTORIAL HepG2 Assay for human Hypoxia Inducible Factor 1 (HIF1A) (AID 2282951); settings: HepG2 Attagene cis-factorial HIF1a reporter transcription; actives raise or lower the signal
Sequence of Hypoxia-inducible factor 1-alpha (Homo sapiens) (Q16665 whole entry, looked up): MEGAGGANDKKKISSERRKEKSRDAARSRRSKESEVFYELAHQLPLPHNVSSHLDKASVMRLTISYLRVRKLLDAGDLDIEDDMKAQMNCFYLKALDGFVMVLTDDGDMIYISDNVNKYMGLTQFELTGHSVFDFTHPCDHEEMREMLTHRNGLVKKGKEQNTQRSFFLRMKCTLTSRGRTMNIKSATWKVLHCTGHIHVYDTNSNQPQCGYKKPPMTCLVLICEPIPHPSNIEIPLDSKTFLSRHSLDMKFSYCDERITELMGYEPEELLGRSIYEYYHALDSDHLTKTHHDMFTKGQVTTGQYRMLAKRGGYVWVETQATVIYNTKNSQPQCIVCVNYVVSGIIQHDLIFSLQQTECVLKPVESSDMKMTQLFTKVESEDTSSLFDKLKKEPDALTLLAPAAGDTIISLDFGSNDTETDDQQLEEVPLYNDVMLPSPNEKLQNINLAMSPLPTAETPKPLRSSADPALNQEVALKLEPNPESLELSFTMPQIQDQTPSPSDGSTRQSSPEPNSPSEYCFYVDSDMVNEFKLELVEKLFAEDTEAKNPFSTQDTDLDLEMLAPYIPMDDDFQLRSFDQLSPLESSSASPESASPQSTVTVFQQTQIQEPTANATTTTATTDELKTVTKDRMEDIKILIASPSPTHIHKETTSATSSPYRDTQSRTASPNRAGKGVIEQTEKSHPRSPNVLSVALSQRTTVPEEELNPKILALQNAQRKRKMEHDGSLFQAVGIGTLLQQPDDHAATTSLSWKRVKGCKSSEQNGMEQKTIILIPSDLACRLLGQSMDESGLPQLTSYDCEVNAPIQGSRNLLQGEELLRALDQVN
Summary of the method: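 HepG2 cells transiently transfected with multiplexed cis-promoter reporter units; reporter mRNA read 24 h after dosing by RT-PCR, 6-FAM primer-extension labelling, HpaI digestion and capillary electrophoresis. Bidirectional fit versus DMSO baseline.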

[13] = molecular target: Hepatocyte nuclear factor 6 (Homo sapiens) (UniProt Q9UBC0); test: ATG_HNF6_CIS: Attagene CIS-FACTORIAL HepG2 Assay for human Hepatocyte Nuclear Factor 6 (HNF6) (AID 2282952); settings: HepG2 Attagene cis-factorial HNF6 reporter transcription; actives raise or lower the signal
Sequence of Hepatocyte nuclear factor 6 (Homo sapiens) (Q9UBC0 whole entry, looked up): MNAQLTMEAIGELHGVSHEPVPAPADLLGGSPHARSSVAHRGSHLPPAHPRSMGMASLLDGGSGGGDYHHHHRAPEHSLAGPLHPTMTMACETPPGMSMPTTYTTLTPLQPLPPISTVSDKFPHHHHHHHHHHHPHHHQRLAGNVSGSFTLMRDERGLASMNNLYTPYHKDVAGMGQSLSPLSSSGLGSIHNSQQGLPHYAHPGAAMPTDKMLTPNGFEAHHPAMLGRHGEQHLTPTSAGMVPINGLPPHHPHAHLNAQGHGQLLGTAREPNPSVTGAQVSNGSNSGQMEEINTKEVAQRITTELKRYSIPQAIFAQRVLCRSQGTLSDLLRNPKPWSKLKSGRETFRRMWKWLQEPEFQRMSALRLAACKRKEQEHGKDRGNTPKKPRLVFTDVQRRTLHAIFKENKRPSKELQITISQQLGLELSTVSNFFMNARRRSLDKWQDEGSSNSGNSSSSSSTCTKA
Summary of the method: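 Cells are HepG2 carrying transiently transfected cis-promoter reporter units. Treatment lasts 24 h, after which reporter transcripts are reverse-transcribed, amplified, FAM-labelled and sized by capillary electrophoresis. DMSO serves as baseline.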

[14] = molecular target: Heat shock factor protein 1 (Homo sapiens) (UniProt Q00613); test: ATG_HSE_CIS: Attagene CIS-FACTORIAL HepG2 Assay for human Heat Shock Transcription Factor 1 (HSE) (AID 2282953); settings: HepG2 HSE cis-reporter, Attagene RNA transcription; actives raise or lower the signal
Sequence of Heat shock factor protein 1 (Homo sapiens) (Q00613 whole entry, looked up): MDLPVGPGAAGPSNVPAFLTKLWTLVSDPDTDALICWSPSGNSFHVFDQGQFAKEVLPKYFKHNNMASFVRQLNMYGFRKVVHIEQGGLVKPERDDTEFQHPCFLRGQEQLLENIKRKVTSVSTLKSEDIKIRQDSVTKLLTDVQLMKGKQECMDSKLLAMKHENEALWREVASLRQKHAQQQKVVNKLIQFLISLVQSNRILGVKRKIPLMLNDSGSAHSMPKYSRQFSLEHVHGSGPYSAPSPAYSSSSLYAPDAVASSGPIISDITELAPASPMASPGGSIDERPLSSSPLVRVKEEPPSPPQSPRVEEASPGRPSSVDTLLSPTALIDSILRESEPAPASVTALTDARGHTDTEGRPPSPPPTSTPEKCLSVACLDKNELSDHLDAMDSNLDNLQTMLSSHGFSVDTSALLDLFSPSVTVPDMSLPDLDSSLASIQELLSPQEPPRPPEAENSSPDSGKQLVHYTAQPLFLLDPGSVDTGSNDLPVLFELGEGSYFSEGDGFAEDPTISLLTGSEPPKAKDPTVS
Summary of the method: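 Liver-derived HepG2 cells carry transiently introduced multiple reporter units governed by cis promoters. Reporter RNA measured 24 h post-dose through reverse transcription, PCR amplification, fluorescent labelling and capillary electrophoresis, normalised to DMSO.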

[15] = ATG_MRE_CIS: Attagene CIS-FACTORIAL HepG2 Assay for human Metal Responsive Element (MRE) (AID 2282954); settings: HepG2 MRE cis-reporter transcription, Attagene multiplex; actives raise or lower the signal
Summary of the method: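 HepG2 cells transiently transfected with multiple cis-element reporter units measure endogenous MTF1-driven transcription. After 24 h compound exposure, reporter mRNA is quantified by RT-PCR with 6-FAM labelling, HpaI digestion and capillary electrophoresis; bidirectional fits versus DMSO.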

[16] = ATG_M_61_CIS: Attagene CIS-FACTORIAL HepG2 Assay for M61 Transcription Factor (Internal Marker) (AID 2282937); settings: HepG2 Attagene CIS-FACTORIAL M61 internal marker reporter; actives raise or lower the signal
Summary of the method: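 HepG2 cells transiently transfected with cis-element-driven multiple reporter transcription units, dosed for 24 h. Reporter mRNA measured by RT-PCR, 6-FAM primer-extension labelling, HpaI digestion and capillary electrophoresis; bidirectional fit versus DMSO baseline.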

[17] = ATG_Ets_CIS: Attagene CIS-FACTORIAL HepG2 Assay for human Erythroblast Transformation Specific (ETS) (AID 2282941); settings: HepG2 ETS cis-reporter transcription, actives raise or lower the signal
Summary of the method: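 Human HepG2 hepatoma cells were transiently transfected with promoter-driven reporter constructs and treated for 24 hours. Reporter transcripts were quantified by RT-PCR with fluorescent primer extension; bidirectional curve fitting used DMSO as reference.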

[18] = molecular target: Hepatocyte nuclear factor 3-beta (Homo sapiens) (UniProt Q9Y261); test: ATG_FoxA2_CIS: Attagene CIS-FACTORIAL HepG2 Assay for human Forkhead box A2 (FOXA2) (AID 2282942); settings: HepG2 cis-reporter transcription factor activity, 24 h; actives raise or lower the signal
Sequence of Hepatocyte nuclear factor 3-beta (Homo sapiens) (Q9Y261 whole entry, looked up): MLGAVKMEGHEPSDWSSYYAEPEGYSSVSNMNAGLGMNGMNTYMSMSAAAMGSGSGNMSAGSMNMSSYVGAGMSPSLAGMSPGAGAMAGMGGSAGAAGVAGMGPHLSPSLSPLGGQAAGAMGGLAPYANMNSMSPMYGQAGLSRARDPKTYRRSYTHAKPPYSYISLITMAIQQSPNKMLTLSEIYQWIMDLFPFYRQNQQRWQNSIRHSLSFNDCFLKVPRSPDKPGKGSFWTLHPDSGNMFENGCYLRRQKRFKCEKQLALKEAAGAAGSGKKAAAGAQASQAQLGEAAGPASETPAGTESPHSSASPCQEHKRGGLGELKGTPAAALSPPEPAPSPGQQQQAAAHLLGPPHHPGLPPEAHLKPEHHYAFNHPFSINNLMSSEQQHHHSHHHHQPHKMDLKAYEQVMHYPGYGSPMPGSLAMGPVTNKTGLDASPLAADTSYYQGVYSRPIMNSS
Summary of the method: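 HepG2 cells transiently transfected with multiple cis-regulated reporter transcription units, dosed for 24 h. Reporter mRNA measured by RT-PCR, 6-FAM labelling, HpaI digestion and capillary electrophoresis; bidirectional fitting against DMSO baseline.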

[19] = molecular target: Bile acid receptor (Homo sapiens) (UniProt Q96RI1); test: ATG_IR1_CIS: Attagene CIS-FACTORIAL HepG2 Assay for human Nuclear Receptor Subfamily 1 Group H Member 4 (NR1H4), IR1 submotif (AID 2282946); settings: IR1 reporter transcription, actives raise or lower the signal
Sequence of Bile acid receptor (Homo sapiens) (Q96RI1 whole entry, looked up): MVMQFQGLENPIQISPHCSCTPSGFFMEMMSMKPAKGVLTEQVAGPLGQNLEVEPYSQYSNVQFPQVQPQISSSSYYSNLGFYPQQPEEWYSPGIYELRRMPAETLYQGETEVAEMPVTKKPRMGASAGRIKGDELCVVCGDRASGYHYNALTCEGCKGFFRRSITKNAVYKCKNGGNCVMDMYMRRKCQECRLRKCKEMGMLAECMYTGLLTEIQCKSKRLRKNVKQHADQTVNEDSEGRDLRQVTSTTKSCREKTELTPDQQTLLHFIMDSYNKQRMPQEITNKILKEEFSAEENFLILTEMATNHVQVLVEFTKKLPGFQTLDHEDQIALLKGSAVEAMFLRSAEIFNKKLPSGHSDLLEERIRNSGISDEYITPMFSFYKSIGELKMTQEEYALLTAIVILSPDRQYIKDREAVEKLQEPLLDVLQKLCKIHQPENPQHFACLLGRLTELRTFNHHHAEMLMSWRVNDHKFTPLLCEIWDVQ
Summary of the method: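 Transient MRTU transfection, HepG2; 24 h dosing; RNA → RT-PCR → 6-FAM primer extension → HpaI digest → capillary electrophoresis fluorescence. Gain/loss of signal fitted relative to DMSO.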

Measured: AC50

CC(C)COC(=O)c1ccccc1O
inactive: [1] | [2] | [3] | [4] | [5] | [6] | [7] | [8] | [9] | [10] | [11] | [12] | [13] | [14] | [15]

O=c1cc(-c2ccc(O)cc2)oc2cc(O)cc(O)c12
inactive: [1] | [16] | [3] | [18] | [5] | [7] | [8] | [11] | [13]
active: [2] 10.1 µM | [4] 1.18 µM | [17] 17.5 µM | [9] 31 µM | [14] 24.9 µM

COc1ccccc1O
inactive: [1] | [16] | [2] | [3] | [4] | [17] | [18] | [5] | [6] | [7] | [19] | [8] | [9] | [12] | [13] | [14] | [15]

CCCCCCCC(=O)N(C)C
inactive: [1] | [16] | [2] | [3] | [4] | [17] | [18] | [5] | [7] | [9] | [10] | [11] | [12] | [13] | [15]

CNC(=C[N+](=O)[O-])NCCSCc1ccc(CN(C)C)o1
inactive: [1] | [16] | [2] | [3] | [4] | [18] | [5] | [6] | [7] | [8] | [9] | [10] | [11] | [15]

CCCOC(=O)CC
inactive: [1] | [16] | [2] | [3] | [4] | [18] | [5] | [7] | [8] | [9] | [10] | [12] | [13] | [14] | [15]

CCOC(=O)C=Cc1ccccc1
inactive: [1] | [16] | [2] | [3] | [17] | [18] | [5] | [6] | [7] | [9] | [10] | [11] | [12] | [15]

CCO[Si](CCC#N)(OCC)OCC
inactive: [1] | [16] | [2] | [3] | [17] | [18] | [5] | [6] | [7] | [19] | [8] | [9] | [10] | [12] | [13] | [14] | [15]

CC1=C(C=O)C(C)(C)CCC1
inactive: [1] | [16] | [2] | [3] | [4] | [17] | [5] | [6] | [7] | [19] | [8] | [9] | [10] | [11] | [12] | [13] | [15]

CCCCN(CCCC)CCCCCCN(CCCC)CCCC
inactive: [1] | [16] | [2] | [3] | [4] | [18] | [5] | [6] | [7] | [9] | [11] | [12] | [13] | [14] | [15]

Cc1ccccc1S
inactive: [1] | [2] | [3] | [17] | [18] | [6] | [7] | [9] | [10] | [11] | [12] | [13]
active: [5] 134 µM | [19] 55.7 µM | [14] 113 µM | [15] 102 µM

CC(=O)CCc1ccc(O)cc1
inactive: [1] | [16] | [2] | [3] | [4] | [17] | [18] | [5] | [6] | [7] | [8] | [9] | [10] | [11] | [12] | [13] | [14] | [15]
